Only some compounds are listed: those with a hit (about 4% of all), similar ones and a draw of the others.
TROY NFkB inh – TROY signaling inhibition; Q293 LMP1-TROYcd NF-kB luciferase reporter, 4 h; inhibition, % at 10 µM; 0.98% of 360,000 active; AID 1347056;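 active means compounds whose plate-normalised and pattern-corrected inhibition of the luciferase reporter signal at the single screening dose is 50% or more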
Peg3 promoter – reduces Peg3 promoter-driven luciferase expression in HeLa | 1.7% of 360,000 active | inhibition, % at 20 µM | HeLa PEG-Prom luciferase reporter, luminescence, overnight;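 active means inhibition of at least 50% at 20 µM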
CF NFkB block – blocks PAF-induced NF-kB reporter in cystic fibrosis cells. KKLEB NF-kB-GFP reporter, GFP fluorescence overnight. 0.86% of 360,000 active. inhibition, % at 5 µM. AID 588850;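 active means at least 50% inhibition at 5 µM, scaled per plate between neutral and stimulator controls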;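 further: PAF is a Pseudomonas aeruginosa culture filtrate used as stimulus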
HIF-2a inh – blocks HIF-2a reporter activity. 786-0 RCC cells HIF-2a reporter, luciferase luminescence, overnight. inhibition, % at 18.8 µM. 0.72% of 360,000 active. AID 624352;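 active means inhibition of the luminescence signal of 40% or more relative to plate controls, in a single-dose primary screen at 18.75 µM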
TWEAK-Fn14 inh – blocks TWEAK-Fn14 interaction in a reporter cell assay; TWEAK-stimulated Fn14 reporter cells, luciferase luminescence, 8 h; 2% of 360,000 active; inhibition, % at 10 µM; in the data active means inhibition above about 50%
KKLEB cytotox – CF airway cell cytotoxicity counter-screen | 0.36% of 360,000 active | activity change (cytotoxicity), % at 5 µM | KKLEB CF airway cells viability, ATPlite luminescence, overnight; stronger effect = lower value; cells stimulated with P. aeruginosa culture filtrate | AID 602141;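 active means corrected activity change at or below -50% at 5 µM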
CF NFkB inh conf – CF NF-kB inhibition confirmation, single concentration. 64% of 1,300 active. AID 602472. inhibition, % at 5 µM. shares compounds with CF NFkB block. KKLEB CF airway cells, PAF-induced NF-kB-GFP fluorescence, overnight; in the data active means inhibition above about 40%;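 further: stimulus PAF is a Pseudomonas aeruginosa filtrate and not platelet activating factor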
Large screens that a line does not name were inactive (follow-up assays come after a bar, where shown); ! = a repeat was not active.

C=C1C[C@@]23CCC4[C@@](C)(CCC[C@@]4(C)C(=O)OC)C2CC[C@]1(OC(C)=O)C3 (some centres not stated)	CF NFkB block 51 | CF NFkB inh conf inactive
CC1(C(=O)Nc2cccc3cccnc23)CCN1C(=O)Cc1ccc(Cl)cc1Cl (configuration not stated)	none
COc1ccc(N(Cc2cc(=O)[nH]c3ccccc23)C(=O)CCl)cc1	Peg3 promoter 80, CF NFkB block 75 | CF NFkB inh conf 71
COc1ccc(-c2cc(=O)oc3cc(O)ccc23)cc1	CF NFkB block 82.0, TWEAK-Fn14 inh 64.0 | CF NFkB inh conf 86.0
O=C(NCc1ccccn1)C1CCCN(S(=O)(=O)c2cc(Cl)ccc2Cl)C1 (configuration not stated)	Peg3 promoter 99.0, CF NFkB block 87.2 | CF NFkB inh conf inactive
COc1ccc(-n2c(=S)[nH]c3cc(C(=O)Nc4cccc(C)c4)ccc3c2=O)cc1	none
Cc1ccccc1Nc1nnc(SCC(=O)NCC2CCCO2)s1 (configuration not stated)	none
COc1ccccc1OCCCC(=O)Nc1ccc([N+](=O)[O-])cc1Br	none
COCCN(C(=O)COC(=O)c1cccnc1SC)c1c(N)n(Cc2ccccc2)c(=O)[nH]c1=O	none
C=CCSc1nc2ccccc2n1C(=O)/C=C/c1ccc(OC)c(OC)c1	Peg3 promoter 104, CF NFkB block 92, TWEAK-Fn14 inh 98 | CF NFkB inh conf 103
COc1cccc(/C=N/n2c(N)c(S(=O)(=O)c3cccs3)c3nc4ccccc4nc32)c1	none
Cc1ccc(C(=O)N2CCC(Cc3ccccc3)CC2)cc1S(=O)(=O)N1CCOCC1	none
O=C(C#Cc1ccccc1)c1ccccc1	Peg3 promoter 100.0, CF NFkB block 99.3, TWEAK-Fn14 inh 75.9 | CF NFkB inh conf 43.5
C[C@H]1COc2cccc(N(C)CCO)c2S(=O)(=O)N1	none (no result: Peg3 promoter, CF NFkB block, KKLEB cytotox)
CCN1C(Nc2ccccc2)=NC[C@@H]1Cc1ccccc1	none
O=C(COC(=O)c1cc([N+](=O)[O-])ccc1N1CCOCC1)Nc1ccc(Cl)cc1	none
CCOC(=O)Nc1cc(OC)cc2ccc(C)nc12	none
COCCCNC(=O)C1CCC(CNS(=O)(=O)c2ccc3c(c2)N(C(C)=O)CCO3)CC1 (configuration not stated)	none
COc1ccc(C2CNC(=O)C2)cc1OC1CCCC1 (configuration not stated)	CF NFkB block 52.3 | CF NFkB inh conf 54.6
COc1ccc(N(C)S(=O)(=O)c2cccc(C(=O)N3CCN(c4cccc(C)c4C)CC3)c2)cc1	none
CC1(C)CC(=O)C(C2C3=C(CC(C)(C)CC3=O)Oc3c(Br)cc(Br)cc32)=C(O)C1 (configuration not stated)	CF NFkB block 56.1, TWEAK-Fn14 inh 61.7 | CF NFkB inh conf 56.8
CCOC(=O)c1c(NC(=O)Cc2cccs2)sc(C(=O)NC2CCCCC2)c1C	CF NFkB block 51 | CF NFkB inh conf inactive
COc1ccc(CNc2cccnc2)c(OC)c1OC	none
CS(=O)(=O)c1ccc(C(=O)OCC(=O)Nc2cccnc2Cl)cc1[N+](=O)[O-]	CF NFkB block 90.5 | CF NFkB inh conf inactive
CC1(C)Cc2c(ccc3ccccc23)C(=O)N1	CF NFkB block 69 | CF NFkB inh conf 78
C=C1CCC[C@]2(C)C[C@H]3OC(=O)C(CN4CCCCC4CO)[C@H]3CC12 (some centres not stated)	Peg3 promoter 61.7, CF NFkB block 75.4, TWEAK-Fn14 inh 50.9 | CF NFkB inh conf inactive
CCCN(CCC)c1ncnc2nc[nH]c12	TROY NFkB inh 50.2, CF NFkB block 65.7, TWEAK-Fn14 inh 62.8 | CF NFkB inh conf 79.5
NC(c1ccccc1)c1csc(NC(=O)Nc2cccc(Cl)c2)n1 (configuration not stated)	Peg3 promoter 107.9, CF NFkB block 58.7 | CF NFkB inh conf 59.3
CC(=O)Oc1ccc(N(C(C)=O)S(=O)(=O)c2ccc(Cl)cc2)c2ccccc12	CF NFkB block 85.9 | CF NFkB inh conf 70.2
O=C(O)CCSc1nc2ccccc2n1-c1ccccc1	CF NFkB block 56 | CF NFkB inh conf inactive
CS(=O)(=O)c1ccc(C(=O)OCc2nnc(-c3ccccc3)o2)cc1[N+](=O)[O-]	TROY NFkB inh 65.9, Peg3 promoter 109.0, CF NFkB block 76.3, TWEAK-Fn14 inh 66.4 | CF NFkB inh conf inactive
CCCCCCCCNc1ncnc2ccccc12	none
O=C(O)c1ccc(NC2=C(n3nnc4ccccc43)C(=O)c3ccccc3C2=O)cc1	none
CCOc1cc(Br)c(Br)c(C=Nc2ccc(NC(C)=O)cc2)c1O	CF NFkB block 69.1 | CF NFkB inh conf 61.5
Cn1c(=O)c2ncn(C)c2n(C)c1=O	none
Cc1ccc(CNc2ncnc(N)c2[N+](=O)[O-])cc1	CF NFkB block 63.0 | CF NFkB inh conf 65.5
CC1(C)NC(=O)N(CC(=O)N2CCN(c3ccc([N+](=O)[O-])cc3)CC2)C1=O	none
Cc1nnsc1S(=O)c1ccccc1Cl (configuration not stated)	none
Cc1cccc(Nc2ncnc3ccc(Br)cc23)c1	CF NFkB block 58, TWEAK-Fn14 inh 62 | CF NFkB inh conf 72
COc1ccccc1NS(=O)(=O)c1ccc(-c2cnc(C3CC3)o2)cc1	CF NFkB block 54.1 | CF NFkB inh conf 70.5
Cc1cccn2c(=O)c3cc(S(=O)(=O)c4ccc(F)cc4)c(=N)n(Cc4ccco4)c3nc12	CF NFkB block 76, TWEAK-Fn14 inh 56 | CF NFkB inh conf inactive
Clc1cccc(Nc2ncnc3ccc(Br)cc23)c1	CF NFkB block 69, TWEAK-Fn14 inh 63 | CF NFkB inh conf 58
CC(=O)C1=C(c2cccc([N+](=O)[O-])c2)N(C(C)=O)n2c(C)nnc2S1	CF NFkB block 52, TWEAK-Fn14 inh 60 | CF NFkB inh conf inactive
COc1cc(Br)c(C(=O)c2nccc3cc(OC)c(OC)cc23)cc1OC	CF NFkB block 60 | CF NFkB inh conf inactive
COc1cccc(-c2cc(NC=O)c3ncc(-c4ccc(C(C)=O)cc4)n3c2)c1	CF NFkB block 59.0 | CF NFkB inh conf 62.7
CC1(C(=O)NC2CCCCCC2)CCN1C(=O)Cc1ccc(-c2ccccc2)cc1 (configuration not stated)	none
NC(=O)CSc1nc2ccccc2c(=O)n1Cc1ccco1	none
CC(=O)c1cccc(NC(=O)COC(=O)c2ccc(S(C)(=O)=O)c([N+](=O)[O-])c2)c1	CF NFkB block 62.6, TWEAK-Fn14 inh 64.1 | CF NFkB inh conf 43.2
COc1ccc(C)cc1S(=O)(=O)N1CCCC(C(=O)NCc2ccccn2)C1 (configuration not stated)	none
COC(=O)C1=C(C)NC(C)=C(C(=O)OCC(C)C)C1c1ccccc1[N+](=O)[O-] (configuration not stated)	CF NFkB block 83 | CF NFkB inh conf 58
